According to PubChem BioAssay (NCATS):
Records with an inconclusive call do not appear. Active and inactive are the calls of the source. Calls come from the whole dose curve; as a rule, active = well fitted cell-killing curve with a large enough effect; inconclusive = small, poorly fitted or top-dose-only effect; inactive = flat fitted curve, though single readings scatter.

What was measured:
[1] = Cell Viability - LYMP2-017 (AID 972); conditions: LYMP2-017 lymphoblastoid cell viability;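 note: cells exposed to compound for 24 hours at 37 °C; nearly all actives have a fitted effect of over 55% in size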
In short: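 Luminescent ATP read-out (CellTiter-Glo, 30 min RT) reports viable cell number. Cells: human lymphoblastoid line, 2500 per well, 5 hr preincubation, 24 hr compound exposure at 37 C. AC50 is derived from qHTS concentration-response data using the standard Hill model.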

[2] = Cell Viability - LYMP2-019 (AID 973); conditions: LYMP2-019 lymphoblastoid cell line viability; note: nearly all actives have a fitted effect of over 55% in size
In short: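 qHTS, 1536-well; 2500 cells/well; 5 hr pre-incubation, 24 hr compound exposure, 37 C; CellTiter-Glo added, 30 min RT; luminescence read; AC50 via standard Hill equation.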

[3] = Cell Viability - LYMP2-021 (AID 974); conditions: LYMP2-021 lymphoblastoid cells viability;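 note: compound exposure lasts 24 hours at 37 °C; nearly all actives have a fitted effect of over 55% in size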
In short: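 ATP luminescence (CellTiter-Glo, 30 min RT) after 24 h compound exposure at 37 C; 2500 human lymphoblastoid cells/well, 5 h settle beforehand. Cytotoxicity = concentration-dependent ATP drop, AC50 by Hill fit.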

[4] = Cell Viability - LYMP2-023 (AID 975); conditions: LYMP2-023 lymphoblastoid cell viability;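 note: cells exposed to compound for 24 hours at 37 °C; nearly all actives have a fitted effect of over 55% in size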
In short: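 CellTiter-Glo luminescence after 30 min at room temperature; decrease in intracellular ATP reflects toxicity. Cells: human lymphoblastoid line, 2500/well, 24 hr compound exposure at 37 C. AC50 fitted to standard Hill equation from concentration-response.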

[5] = Cell Viability - LYMP2-025 (AID 976); conditions: LYMP2-025 lymphoblastoid cell viability
In short: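 CellTiter-Glo luminescence (cellular ATP) after 24 h compound exposure at 37 C; LYMP2-025 human lymphoblastoid cells, 2500/well, complete medium. Tetraoctylammonium bromide positive control. AC50 by Hill equation fit of qHTS concentration-response.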

[6] = Cell Viability - LYMP2-002 (AID 977); conditions: LYMP2-002 lymphoblastoid cell viability, qHTS
In short: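 In this qHTS viability screen, 2500 human lymphoblastoid cells per well receive compound for 24 hr at 37 C, and luciferase-based ATP luminescence gives the viability signal. Tetraoctylammonium bromide serves as positive control.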

[7] = Cell Viability - LYMP2-006 (AID 978); conditions: LYMP2-006 lymphoblastoid cell viability, qHTS;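 note: cells exposed to compound for 24 hours; nearly all actives have a fitted effect of over 60% in size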
In short: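 Human lymphoblastoid cells (LYMP2-006), 2500/well in complete medium, were treated with compound for 24 hr at 37 C. Cellular ATP was read by CellTiter-Glo luminescence after 30 min, and AC50 values came from Hill-equation fits of concentration-response data.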

[8] = Cell Viability - LYMP2-007 (AID 979); conditions: LYMP2-007 lymphoblastoid cell viability;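 note: cells exposed to compound for 24 h before reading; nearly all actives have a fitted effect of over 60% in size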
In short: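 qHTS cytotoxicity: 2500 cells/well, 5 hr 37 C settle, compound 24 hr 37 C, CellTiter-Glo 30 min RT, luminescence. Decrease in ATP = toxicity. AC50 by standard Hill equation; tetraoctylammonium bromide positive control.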

[9] = Cell Viability - LYMP2-008 (AID 980); conditions: LYMP2-008 lymphoblastoid cell viability, qHTS; note: nearly all actives have a fitted effect of over 60% in size
In short: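 Luminescent ATP read-out (CellTiter-Glo, 30 min RT) after 24 hr compound exposure at 37 C of human lymphoblastoid cells in complete medium. Decrease in ATP taken as cytotoxicity; AC50 derived by standard Hill fit of qHTS concentration-response data.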

[10] = Cell Viability - LYMP2-010 (AID 981); conditions: LYMP2-010 lymphoblastoid cell viability, qHTS
In short: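 qHTS cytotoxicity, 1536-well: 2500 cells/well, 5 hr settle, 24 hr compound at 37 C, CellTiter-Glo 30 min RT, luminescence read. Decrease in ATP = toxicity; AC50 via standard Hill equation. Positive control tetraoctylammonium bromide.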

[11] = Cell Viability - LYMP2-012 (AID 982); conditions: LYMP2-012 lymphoblastoid cell viability qHTS
[12] = Cell Viability - LYMP2-014 (AID 983); conditions: LYMP2-014 lymphoblastoid cells, viability qHTS; note: nearly all actives have a fitted effect of over 50% in size
In short: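 2500 cells/well, 5 hr 37 C; cpd 24 hr 37 C, complete medium; CellTiter-Glo 30 min RT, luminescence; ATP loss = toxicity; AC50 via Hill eqn; tetraoctylammonium bromide positive control.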

[13] = Cell Viability - LYMP2-016 (AID 984); conditions: LYMP2-016 lymphoblastoid cell viability, qHTS
In short: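 Human lymphoblastoid LYMP2-016 cells, 2500 per well, treated with compounds for 24 h at 37 C. Viability read as intracellular ATP by CellTiter-Glo luminescence after 30 min at room temperature; AC50 from Hill fits of concentration-response.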

[14] = Cell Viability - LYMP2-018 (AID 985); conditions: LYMP2-018 lymphoblastoid cells, viability (qHTS); note: nearly all actives have a fitted effect of over 50% in size
In short: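 2500 cells/well; 5 hr 37 C; cmpd 24 hr 37 C, complete medium; CellTiter-Glo 30 min RT; luminescence. Tetraoctylammonium bromide positive control. AC50 via Hill fit.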

[15] = Cell Viability - LYMP2-020 (AID 986); note: nearly all actives have a fitted effect of over 55% in size
In short: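 qHTS, 2500 cells/well; 5 hr then 24 hr compound exposure, 37 C; CellTiter-Glo luminescence after 30 min RT; ATP decrease taken as cytotoxicity; AC50 via Hill equation; tetraoctylammonium bromide positive control.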

[16] = Cell Viability - LYMP2-022 (AID 987); conditions: LYMP2-022 lymphoblastoid cell viability; note: nearly all actives have a fitted effect of over 55% in size
In short: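 Luminescent ATP read-out (CellTiter-Glo, 30 min, RT) after 24 hr, 37 C compound exposure of 2500 human lymphoblastoid cells/well in complete medium. Cytotoxicity taken as concentration-dependent ATP loss; AC50 from standard Hill equation.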

[17] = Cell Viability - LYMP2-024 (AID 988); conditions: LYMP2-024 lymphoblastoid cell viability; note: nearly all actives have a fitted effect of over 60% in size
In short: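 ATP-based luminescence (CellTiter-Glo, 30 min RT) after 24 h compound exposure at 37 C of 2500 lymphoblastoid cells/well; decrease in ATP taken as cytotoxicity. qHTS concentration-response fitted to standard Hill equation for AC50.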

[18] = Cell Viability - LYMP2-026 (AID 989); conditions: LYMP2-026 lymphoblastoid cell viability, qHTS; note: nearly all actives have a fitted effect of over 50% in size
In short: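 qHTS cytotoxicity: 2500 cells/well, 5 hr 37 C, compound 24 hr 37 C, CellTiter-Glo 30 min RT, luminescence. Tetraoctylammonium bromide positive control. AC50 via standard Hill fit.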

[19] = Cell Viability - LYMP1-002 - Assay at 24 hr (AID 993); conditions: LYMP1-002 lymphoblastoid cells viability
In short: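 CellTiter-Glo luminescence (intracellular ATP) after 24 h compound exposure, 37 C, in LYMP1-002 human lymphoblastoid cells; decreased ATP taken as cytotoxicity. AC50 from standard Hill fit of concentration-response curves.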

[20] = Cell Viability - LYMP1-002 - Assay at 40 hr (AID 994); conditions: LYMP1-002 lymphoblastoid cell viability; note: nearly all actives have a fitted effect of over 60% in size
In short: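 qHTS cytotoxicity; 2500 cells/well, 5 hr 37 C settle, compound 40 hr 37 C. CellTiter-Glo, 30 min RT, luminescence (ATP). Concentration-response, Hill fit → AC50. Pos. ctrl tetraoctylammonium bromide.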

Measured: Potency
Potency is the fitted concentration of half-maximal effect.

O=C1c2c(O)ccc([N+](=O)[O-])c2C(=O)c2c([N+](=O)[O-])ccc(O)c21
active: [1] 31.6 µM | [2] 39.8 µM | [3] 39.8 µM | [4] 39.8 µM | [5] 39.8 µM | [6] 39.8 µM | [7] 31.6 µM | [8] 39.8 µM | [9] 31.6 µM | [10] 31.6 µM | [11] 39.8 µM | [12] 39.8 µM | [13] 31.6 µM | [14] 39.8 µM | [15] 39.8 µM | [16] 39.8 µM | [17] 39.8 µM | [18] 39.8 µM | [19] 39.8 µM | [20] 39.8 µM
